Experiment [1] can be described thus: qHTS assay to identify small molecule antagonists of the thyroid receptor (TR) signaling pathway (AID 743065). Note: potency is the fitted concentration of half-maximal effect; nearly all actives have a fitted effect of over 55% in size. The gist of the method: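 GH3.TRE-Luc rat pituitary cells carrying two TR response elements driving luciferase were plated for 4 h, given compound plus 1 nM T3 (final), and incubated 23.5 h at 37 C. ONE-Glo luminescence measured reporter inhibition; CellTiter-Fluor fluorescence tracked cytotoxicity.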
Background: Quantitative high-throughput screening tests each substance at several concentrations.

A short description of experiment [2]: qHTS assay to identify small molecule antagonists of the estrogen receptor alpha (ER-alpha) signaling pathway using the BG1 cell line (AID 743080; calls by dose curve;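 note: BG1 cells stimulated with 17beta-estradiol alongside compound; nearly all actives have a fitted effect of over 25% in size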; note: potency is the fitted concentration of half-maximal effect). The gist of the method:
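Luciferase inhibition measured with ONE-Glo after 30 min at RT in BG1Luc4E2 cells given test compounds and 17beta-estradiol for 21.5 h at 37 C; CellTiter-Fluor viability read in the same wells beforehand.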

A short description of experiment [3]: qHTS assay to identify small molecule antagonists of the estrogen receptor alpha (ER-alpha) signaling pathway using the BG1 cell line - cell viability counter screen (AID 743081).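 Note: compound given together with 17beta-estradiol as the ER stimulus; nearly all actives have a fitted effect of over 45% in size.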 Note: potency is the fitted concentration of half-maximal effect.
In the next experiment the target is Aromatase (Homo sapiens) (UniProt P11511). As to the kind of experiment: qHTS assay to identify aromatase inhibitors (AID 743083). Note: nearly all actives have a fitted effect of over 55% in size. Note: potency is the fitted concentration of half-maximal effect.
The target in experiment [4] is Aryl hydrocarbon receptor (Homo sapiens) (UniProt P35869). As to the kind of experiment: qHTS assay to identify small molecule that activate the aryl hydrocarbon receptor (AhR) signaling pathway (AID 743085).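 For activation: HG2L7.5c1 human HepG2 liver cells with stably integrated DRE-driven firefly reporter; series mostly up to about 70 µM.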 Note: nearly all actives have a fitted effect of over 15% in size. Note: potency is the fitted concentration of half-maximal effect. The essentials: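 HepG2 cells stably carrying a 20-DRE firefly luciferase reporter (HG2L7.5c1) treated with compound for 24 hr at 37C. Luciferase read by ONE-Glo luminescence, with CellTiter-Fluor viability read first.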

The nature of experiment [5]: qHTS assay to identify small molecule that activate the aryl hydrocarbon receptor (AhR) signaling pathway - cell viability counter screen (AID 743086). Note: nearly all actives have a fitted effect of over 45% in size. Note: potency is the fitted concentration of half-maximal effect. The gist of the method: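 HepG2-AhR-luc (HG2L7.5c1) cells, 4000/well, were preincubated 5 h at 37C, exposed to compound in qHTS format for 24 hr at 37C, then given CellTiter-Fluor for 30 min; viability was read as fluorescence in the reporter wells.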

Experiment [6] is described as follows: qHTS assay to identify small molecule antagonists of the peroxisome proliferator-activated receptor gamma (PPARg) signaling pathway - cell viability counter screen (AID 743194). Note: nearly all actives have a fitted effect of over 55% in size. The essentials:
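PPARg-UAS-bla HEK293H cells were plated, rested 5 h at 37 C, then treated with compounds plus rosiglitazone (50 nM final) for 17 h at 37 C; viability was then read by CellTiter-Glo luminescence after 30 min at room temperature.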

The nature of experiment [7]: qHTS assay for small molecule agonists of the antioxidant response element (ARE) signaling pathway - cell viability counter screen (AID 743203; calls by dose curve; note: nearly all actives have a fitted effect of over 55% in size; note: potency is the fitted concentration of half-maximal effect). The gist of the method: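 HepG2 cells carrying ARE-driven beta-lactamase; 2,000 cells/well; 5 hrs plating; compound pinned from DMSO; 16 hrs 37C/5% CO2; CellTiter-Glo added; 30 min RT; luminescence.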
A short description of experiment [8]: qHTS assay for small molecule activators of the heat shock response signaling pathway (AID 743210; active = well fitted activation curve with a large enough effect in the signal ratio in the repeat runs, with a control signal flat, not every such curve was filed as active; the % refers to the signal ratio;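 note: HeLa cells with beta-lactamase reporter driven by heat shock elements; series mostly up to about 63 µM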). The gist of the method:
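Reporter gene assay: HeLa cells stably bearing an HSE-bla construct, compound treatment 5 h at 37 C, LiveBLAzer substrate 2.5 h at RT, fluorescence intensity.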

Experiment [9] is described as follows: qHTS assay to identify small molecule agonists of the peroxisome proliferator-activated receptor delta (PPARd) signaling pathway - cell viability counter screen (AID 743211). Note: nearly all actives have a fitted effect of over 55% in size. Note: potency is the fitted concentration of half-maximal effect. The essentials: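 PPARd-bla HEK293H cells (3000/well) were pre-incubated 5 h at 37 C, then exposed to compound for 17 h at 37 C. After 2 h with LiveBLAzer substrate, CellTiter-Glo was added to the same wells; luminescence read after 30 min at room temperature.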

The target in experiment [10] is Estrogen receptor (Homo sapiens) (UniProt P03372). As to the kind of experiment: qHTS assay to identify small molecule agonists of the estrogen receptor alpha (ER-alpha) signaling pathway (AID 743075; calls by dose curve;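 note: HEK293 GripTite cells with ER-alpha and UAS-driven beta-lactamase reporter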).
Experiment [11] shares this target. As to the kind of experiment: qHTS assay to identify small molecule agonists of the estrogen receptor alpha (ER-alpha) signaling pathway using the BG1 cell line (AID 743079). Note: nearly all actives have a fitted effect of over 20% in size. Note: potency is the fitted concentration of half-maximal effect.
Experiment [12] is described as follows: qHTS assay to identify aromatase inhibitors - cell viability counter screen (AID 743084). Note: potency is the fitted concentration of half-maximal effect.
For experiment [13], the target named is Peroxisome proliferator-activated receptor gamma (Homo sapiens) (UniProt P37231). As to the kind of experiment: qHTS assay to identify small molecule agonists of the peroxisome proliferator-activated receptor gamma (PPARg) signaling pathway (AID 743094; active = well fitted activation curve with a large enough effect in the signal ratio in the repeat runs, not every such curve was filed as active; the % refers to the signal ratio). The essentials:
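Beta-lactamase FRET fluorescence was the read-out after a 1 h room-temperature substrate step, following 17 h compound treatment at 37C of HEK293H cells expressing a UAS-driven bla reporter responsive to PPARg.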

Experiment [14] has the same target. As to the kind of experiment: qHTS assay to identify small molecule antagonists of the peroxisome proliferator-activated receptor gamma (PPARg) signaling pathway (AID 743191; calls by dose curve; note: series mostly up to about 63 µM; nearly all actives have a fitted effect of over 30% in size). The gist of the method: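 GeneBLAzer PPARg UAS-bla HEK293H cells carrying a UAS-driven beta-lactamase reporter were plated at 3000 cells/well, preincubated 5 h at 37C, then given compound for 17 h at 37C; LiveBLAzer B/G FRET substrate was read after 1 h at room temperature.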

A short description of experiment [15]: qHTS assay for small molecule agonists of the antioxidant response element (ARE) signaling pathway (AID 743202; active = well fitted activation curve with a large enough effect in the signal ratio in the repeat runs, not every such curve was filed as active; the % refers to the signal ratio; note: potency is the fitted concentration of half-maximal effect). The gist of the method:
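Compounds delivered in DMSO to ARE-bla HepG2 cells (2,000 cells/well, pre-incubated 5 h) and left 16 h at 37 C. LiveBLAzer B/G FRET substrate then added for 2 h at RT before fluorescence reading.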

Experiment [16] is described as follows: qHTS assay for small molecule activators of the heat shock response signaling pathway - cell viability counter screen (AID 743209). Note: nearly all actives have a fitted effect of over 50% in size. Note: potency is the fitted concentration of half-maximal effect. The essentials:
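Luminescence from CellTiter-Glo, added after the beta-lactamase FRET read, gave the viability signal. Cells were HSE-bla HeLa treated with DMSO-dissolved compounds for 5 h at 37 C following overnight plating.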

Experiment [17] has as its system thyroid hormone receptor (rat, GH3 cells). As to the kind of experiment: qHTS assay to identify small molecule agonists of the thyroid receptor (TR) signaling pathway (AID 743066; calls by dose curve).
A short description of experiment [18]: qHTS assay to identify small molecule antagonists of the estrogen receptor alpha (ER-alpha) signaling pathway - cell viability counter screen (AID 743074; calls by dose curve;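 note: HEK293 cells carrying ER-alpha-UAS-bla reporter stimulated with 17beta-estradiol; nearly all actives have a fitted effect of over 45% in size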; note: potency is the fitted concentration of half-maximal effect).
The target of experiment [19] is Estrogen receptor (Homo sapiens) (UniProt P03372). As to the kind of experiment: qHTS assay to identify small molecule antagonists of the estrogen receptor alpha (ER-alpha) signaling pathway (AID 743069; active = well fitted curve in the direction sought with a large enough effect in the signal ratio in the repeat runs, not every such curve was filed as active; the % refers to the signal ratio). The gist of the method:
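Estradiol-stimulated ER-alpha-UAS-bla HEK293 cells, 18 hr compound exposure at 37C. LiveBLAzer B/G substrate, 2 hr RT, fluorescence read.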

Our source for the Potency values is PubChem BioAssay (Tox21).

Values joined by “and” are separate entries in the source; they are usually repeats but may differ in a detail not shown here. Equal entries are not always repeated. Results filed as inconclusive are left out. Some compounds were tested as several samples or in several runs, with calls that do not always agree. Active and inactive are the calls of the source. Unless noted, calls come from the whole dose curve; as a rule, active = well fitted curve in the direction sought with a large enough effect in the repeat runs; inconclusive = weak or mixed curves; inactive = no such curve, though single readings can be large; an effect the other way counts as inactive or inconclusive.

Sequence of Aryl hydrocarbon receptor (Homo sapiens) (P35869 whole entry, looked up): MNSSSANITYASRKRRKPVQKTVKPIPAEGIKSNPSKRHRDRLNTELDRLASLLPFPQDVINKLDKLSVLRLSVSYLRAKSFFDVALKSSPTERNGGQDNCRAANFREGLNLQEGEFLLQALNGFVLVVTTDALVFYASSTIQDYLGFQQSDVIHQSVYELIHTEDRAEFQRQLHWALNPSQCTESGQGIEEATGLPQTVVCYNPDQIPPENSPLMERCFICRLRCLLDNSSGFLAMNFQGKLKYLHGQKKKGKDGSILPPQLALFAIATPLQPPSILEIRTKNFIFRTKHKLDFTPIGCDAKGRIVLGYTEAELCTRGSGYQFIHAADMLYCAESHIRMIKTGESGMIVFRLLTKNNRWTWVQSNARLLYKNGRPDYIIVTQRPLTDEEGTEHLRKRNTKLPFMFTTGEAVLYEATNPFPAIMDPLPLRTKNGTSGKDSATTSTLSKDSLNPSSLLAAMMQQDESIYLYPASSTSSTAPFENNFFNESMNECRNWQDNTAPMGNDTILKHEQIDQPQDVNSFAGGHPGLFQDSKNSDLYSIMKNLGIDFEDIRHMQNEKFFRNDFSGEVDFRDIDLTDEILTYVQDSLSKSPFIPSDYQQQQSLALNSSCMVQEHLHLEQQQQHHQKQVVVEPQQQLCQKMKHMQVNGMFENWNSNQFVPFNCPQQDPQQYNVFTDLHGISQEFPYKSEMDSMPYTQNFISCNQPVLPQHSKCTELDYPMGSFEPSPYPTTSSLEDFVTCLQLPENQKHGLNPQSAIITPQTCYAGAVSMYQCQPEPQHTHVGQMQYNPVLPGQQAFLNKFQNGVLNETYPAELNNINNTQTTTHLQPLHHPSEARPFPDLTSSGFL
Sequence of Peroxisome proliferator-activated receptor gamma (Homo sapiens) (P37231 whole entry, looked up): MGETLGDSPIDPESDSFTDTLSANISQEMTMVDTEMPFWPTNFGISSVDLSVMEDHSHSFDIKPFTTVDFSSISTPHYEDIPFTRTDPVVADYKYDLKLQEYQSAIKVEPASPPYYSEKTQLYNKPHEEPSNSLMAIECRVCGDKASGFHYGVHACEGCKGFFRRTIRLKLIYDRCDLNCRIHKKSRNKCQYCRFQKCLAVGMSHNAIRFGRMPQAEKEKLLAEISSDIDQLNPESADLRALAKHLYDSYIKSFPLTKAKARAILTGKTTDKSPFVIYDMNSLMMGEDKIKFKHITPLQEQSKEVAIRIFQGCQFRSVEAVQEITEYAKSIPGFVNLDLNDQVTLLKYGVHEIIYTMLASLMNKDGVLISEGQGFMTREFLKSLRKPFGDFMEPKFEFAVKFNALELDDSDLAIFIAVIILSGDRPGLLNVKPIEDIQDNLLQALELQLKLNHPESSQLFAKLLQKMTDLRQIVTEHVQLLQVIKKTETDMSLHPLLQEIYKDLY
Sequence of Estrogen receptor (Homo sapiens) (P03372 whole entry, looked up): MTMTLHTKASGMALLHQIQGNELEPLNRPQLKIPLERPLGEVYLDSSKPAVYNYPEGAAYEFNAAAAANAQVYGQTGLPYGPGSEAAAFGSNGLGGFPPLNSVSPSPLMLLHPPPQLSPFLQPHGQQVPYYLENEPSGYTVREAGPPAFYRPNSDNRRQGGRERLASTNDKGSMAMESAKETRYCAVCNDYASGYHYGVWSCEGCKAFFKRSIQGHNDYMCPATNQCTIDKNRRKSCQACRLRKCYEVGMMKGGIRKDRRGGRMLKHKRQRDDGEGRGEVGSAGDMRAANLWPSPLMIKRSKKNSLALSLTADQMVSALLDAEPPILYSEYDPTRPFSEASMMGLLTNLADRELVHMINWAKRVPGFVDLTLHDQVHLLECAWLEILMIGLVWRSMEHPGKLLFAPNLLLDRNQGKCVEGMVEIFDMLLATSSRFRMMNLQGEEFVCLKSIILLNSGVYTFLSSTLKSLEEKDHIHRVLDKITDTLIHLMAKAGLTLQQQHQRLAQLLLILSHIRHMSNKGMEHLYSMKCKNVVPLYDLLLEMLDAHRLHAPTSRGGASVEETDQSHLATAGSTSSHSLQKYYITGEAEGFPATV
Sequence of Aromatase (Homo sapiens) (P11511 whole entry, looked up): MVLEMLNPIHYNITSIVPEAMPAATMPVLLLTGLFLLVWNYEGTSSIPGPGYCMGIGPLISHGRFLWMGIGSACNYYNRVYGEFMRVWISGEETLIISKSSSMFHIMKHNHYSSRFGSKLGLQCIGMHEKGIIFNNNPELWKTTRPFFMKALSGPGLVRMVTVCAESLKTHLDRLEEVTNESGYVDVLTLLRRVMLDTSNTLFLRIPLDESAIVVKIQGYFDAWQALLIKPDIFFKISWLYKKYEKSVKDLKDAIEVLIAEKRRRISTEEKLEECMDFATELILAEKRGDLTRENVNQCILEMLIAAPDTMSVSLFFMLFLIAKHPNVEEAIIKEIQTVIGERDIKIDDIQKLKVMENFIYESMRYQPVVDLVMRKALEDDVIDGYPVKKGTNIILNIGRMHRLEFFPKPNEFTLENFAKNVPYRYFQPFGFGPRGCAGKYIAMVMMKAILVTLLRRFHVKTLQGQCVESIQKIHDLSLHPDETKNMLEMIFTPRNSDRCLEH

With `CC[C@]1(O)C[C@@H]2CN(CCc3c([nH]c4ccccc34)[C@@](C(=O)OC)(c3cc4c(cc3OC)N(C)[C@H]3[C@@](O)(C(=O)OC)[C@H](OC(C)=O)[C@]5(CC)C=CCN6CC[C@]43[C@@H]65)C2)C1`, the Potency in experiment [1] is 75 nM (active) and 42.2 nM (active); in experiment [2], 3.35 µM (active); in experiment [3], 15 µM (active); with Aromatase (Homo sapiens) it was 21.1 µM (active); in [5], 16.8 µM (active) and 15 µM (active). For the same compound, the Potency entry in experiment [4], in [6], in experiment [7], in experiment [8] and in experiment [9] was “inactive” each time.
Turning to `OCCN1CCNCC1`, the Potency entry (in [10]; in experiment [11]; in experiment [2]; in experiment [3]; with Aromatase (Homo sapiens); in experiment [12]) was “inactive” each time. Also, the Potency entry in experiment [4], in experiment [5], in [13], in experiment [14], in experiment [15] and in [7] was “inactive” in each case. For the same compound, the Potency entry in experiment [16], in [8] and in [9] was “inactive” in each case.
Regarding `CCCCC(CC)COC(=O)CC(C(=O)OCC(CC)CCCC)S(=O)(=O)O` (stereo unspecified), the Potency result (in [17]; in experiment [10]; in experiment [2]; in experiment [3]; in the experiment with Aromatase (Homo sapiens); in [12]) was “inactive” in each case. The Potency entry in [4], in experiment [5] and in [13] was “inactive” in each case. In addition, the Potency in [18] is 47.1 µM (active) and inactive; in [11] it was “inactive and 15 µM (active)”; in experiment [16], 52.9 µM (active); in experiment [9], 37.4 µM (active) and 24.5 µM (active).
On to `O=C(O)Cn1cnnn1`, for which the Potency entry in [14], in experiment [6], in [15], in [7], in experiment [16] and in [8] was “inactive” throughout.
As to `CCN(CC)C(=S)SSC(=S)N(CC)CC`, the Potency result was “inactive and 39.8 µM (active)” in [18]; 168 nM (active) and 68.6 nM (active) and 55.8 nM (active) with Aromatase (Homo sapiens); 86.3 nM (active) and 44.3 nM (active) in experiment [12]; 77 nM (active) and inactive in experiment [15]; 27.9 µM (active) and inactive in experiment [7]; 110 nM (active) and 44.7 nM (active) and 150 nM (active) in [9]. The Potency result in [10], in experiment [3], in experiment [4], in [6] and in [16] was “inactive” each time.
Turning to `[Cl][In]([Cl])[Cl]`, the Potency entry in [17], in experiment [19], in experiment [18], in experiment [10], in [2] and in [3] was “inactive” throughout. Further, the Potency result (with Aromatase (Homo sapiens); in [12]; in experiment [4]; in experiment [5]; in [7]; in experiment [16]) was “inactive” throughout. Besides, the Potency result in [9] was “inactive”.
Turning to `COC(=O)[C@H]1[C@H]2C[C@@H]3c4[nH]c5cc(OC)ccc5c4CCN3C[C@H]2C[C@@H](OC(=O)c2cc(OC)c(OC)c(OC)c2)[C@@H]1OC`, the Potency is 11.9 µM (active) and 21.6 µM (active) and 39.7 µM (active) in experiment [1]; 16.8 µM (active) and 27.3 µM (active) and 56 µM (active) with Aromatase (Homo sapiens); 68.5 µM (active) and 39.7 µM (active) in experiment [4]; 17.9 µM (active) in experiment [9]. Also, the Potency result in experiment [18], in experiment [3], in experiment [12], in experiment [5], in [6] and in experiment [7] was “inactive” each time. Besides, in [8], the Potency result is “inactive”.
Consider `C#CC(C)(CC)OC(=O)c1ccccc1C(=O)O` (stereo unspecified), for which the Potency entry in experiment [14], in experiment [6], in [15], in experiment [7], in [16] and in [8] was “inactive” in each case. Further, the Potency entry in [9] is “inactive”.
